According to PubChem BioAssay AID651658 (Broad Institute, 2012):
In all, about 340,000 compounds went through this assay and about 5,100 (1.5%) were called active.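 How the source made its calls: active means mean Tm shift, scaled 0 neutral to 100 positive control, at about 1.3% or above, every replicate too (limit read from the data); inconclusive means no clear call, values can overlap the other calls; inactive means the rest.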 The sample as a whole holds a higher share of actives than the screen did.

molecular target: Fibroblast growth factor 22 (Homo sapiens) (UniProt Q9HCT0); test: FGF22 ligand-induced thermal stabilization – biophysical, thermal shift, single point, FGF22 synaptogenesis inhibitor project, primary screen (AID 651658); conditions: recombinant FGF22 thermal shift, SYPRO orange fluorescence; at 9.99 µM; active compounds read high; percent of sucrose octasulfate shift, DMSO zero
Sequence (Q9HCT0 whole entry, looked up): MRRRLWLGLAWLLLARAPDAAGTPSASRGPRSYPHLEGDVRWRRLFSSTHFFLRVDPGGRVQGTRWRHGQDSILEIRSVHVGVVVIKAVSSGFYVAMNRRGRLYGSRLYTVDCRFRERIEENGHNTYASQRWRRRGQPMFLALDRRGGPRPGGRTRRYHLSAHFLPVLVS

| SMILES | activity (Tm shift, normalised) |
| --- | --- |
| CC1CN(C(=O)COC(=O)c2cccc(NS(=O)(=O)c3ccccc3)c2)CC(C)O1 (configuration not stated) | 43% (active) |
| CC(C)NC(=O)Nc1ccc2c(c1)C(=O)N([C@@H](C)CO)C[C@@H](C)[C@H](CN(C)C)OCCCC[C@H](C)O2 | -0.748% (inactive) |
| CCCCCOc1ccc(CSC2=NCCN2)cc1[N+](=O)[O-] | 43.9% (active) |
| CSc1ccc(/C=N\NC(=O)CC(=O)NC(C)C)cc1 | 43.1% (active) |
| O=S(=O)(Nc1ccc2nc(N3CCOCC3)sc2c1)c1ccccc1 | -0.216% (inactive) |
| O=C(c1ccc(F)cc1)n1cc(C(=S)N2CCOCC2)c2ccccc21 | 43.1% (active) |
| CN(C)CC(=O)N1CCCCN2[C@@H](CO)[C@H](c3ccc(-c4cccnc4)cc3)[C@@H]2C1 | 0.193% (inactive) |
| COc1ccc(-n2nc(C(=O)NCC(=O)N3CCN(c4ccccc4OC)CC3)c3ccccc3c2=O)c(OC)c1 | -0.112% (inactive) |
| CC=Cc1ccc2n(c1=O)C[C@H]1[C@H](CO)[C@@H](C(=O)NCc3ccncc3)N(Cc3cncnc3)[C@@H]21 (mixture of isomers) | -0.145% (inactive) |
| CN1C(=O)c2cc(NC(=O)c3ccc4c(c3)OCO4)ccc2OC[C@@H]2O[C@H](CC(=O)O)CC[C@H]21 | 0.218% (inactive) |
| O=C(N[C@@H]1C=C[C@H](CC(=O)N2CCCCC2)O[C@H]1CO)c1cccc(F)c1 | 2.12% (active) |
| COCCN(Cc1nc(-c2ccc(C(F)(F)F)cc2)no1)C(C)C | 0.251% (inactive) |
| O=C(Nc1ccccc1F)N[C@H]1C=C[C@H](CC(=O)N2CCCCC2)O[C@H]1CO | 0.391% (inactive) |
| CN1C(=O)c2cc(NC(=O)c3ccccc3)ccc2OC[C@H]2O[C@@H](CC(=O)O)CC[C@@H]21 | -0.04% (inactive) |
| O=C(NCCc1ccccc1)c1c[nH]c2ccc(F)cc2c1=O | 0.52% (inactive) |
| COc1ccc(CN(C)C[C@@H]2OCCCC[C@@H](C)Oc3ccc(NS(=O)(=O)c4ccc(F)cc4)cc3C(=O)N([C@@H](C)CO)C[C@H]2C)cc1 | -0.218% (inactive) |
| Cc1cc(C)cc(NC(=O)C2CCCN(S(=O)(=O)c3ccc4[nH]c(=O)ccc4c3)C2)c1 (configuration not stated) | -0.297% (inactive) |
| Cc1nonc1C1CCCN1Cc1nc(-c2ccc(F)cc2F)oc1C (configuration not stated) | 43.2% (active) |
| COc1ccc(-n2nnnc2SCC(=O)c2ccc(OC)c(OC)c2)cc1 | -0.381% (inactive) |
| CN1c2ccc(-c3ccc(F)cc3)cc2[C@@H]2[C@@H](CCN2C(=O)c2cccnc2)[C@H]1CO | -0.025% (inactive) |
| COc1cc(Cl)c(C)cc1NC(=O)CN1CCCCCC1 | -0.091% (inactive) |
| COc1ccc(-c2cc(=O)oc3cc(OCC(=O)N[C@@H](Cc4c[nH]c5ccccc45)C(=O)O)ccc23)cc1 | 2.9% (active) |
| CO[C@@H]1CN(C)C(=O)c2cc(NC(=O)Nc3cccc(F)c3)ccc2OC[C@H](C)N(C)C[C@@H]1C | -0.31% (inactive) |
| CSc1ccc(CN(C)CC(=O)NCc2ccc(F)cc2)cc1 | 0.292% (inactive) |
| NS(=O)(=O)c1ccc(NC(=O)COC(=O)c2c3c(nc4ccccc24)/C(=C\c2ccc4c(c2)OCO4)CCC3)cc1 | -0.081% (inactive) |
| CC1=CC2=NC(=O)/C(=C/c3coc4ccccc4c3=O)C(=N)N2O1 | 0.039% (inactive) |

| SMILES | activity (Tm shift, normalised) |
| --- | --- |
| N#Cc1c(NC(=O)CCCl)sc2c1CCCCC2 | 43% (active) |
| CCOc1ccc(/C=N\NC(=O)c2c(C)nc3cc(C)ccn23)cc1 | -0.098% (inactive) |
| CCC(=O)N1CC2(C1)[C@H](c1ccc(-c3ccc(C)cc3)cc1)[C@H](CO)N2S(C)(=O)=O | -0.095% (inactive) |
| Cc1ccc(S(=O)(=O)NCCC(=O)NCc2ccc(Cl)cc2)cc1C | -0.011% (inactive) |
| O=C1OCC2=C1C(c1ccccc1)CC(=O)N2c1cccc(F)c1 (configuration not stated) | 43.2% (active) |
| COCC(=O)Nc1ccc2c(c1)OC[C@H](C)N(C(=O)COC)C[C@@H](C)[C@H](OC)CN(C)C2=O | 0.165% (inactive) |
| CCCN1C2CCCC1CC(NC(=O)c1cccc(OC)c1)C2 (configuration not stated) | -0.224% (inactive) |
| Cc1ccc(C(=O)Nc2nc3ccc(Cl)cc3s2)o1 | 0.029% (inactive) |
| CCOc1ccc(NC(=O)CSc2nc3c(c(=O)n2-c2ccccc2OC)SCC3)cc1 | -0.136% (inactive) |
| O=C(C[C@@H]1CC[C@@H](NC(=O)c2ccc3c(c2)OCO3)[C@H](CO)O1)NCc1ccc(F)cc1 | -0.125% (inactive) |
| CC(CNC(=O)Cn1cnc2c(OCc3ccccc3)ncnc21)c1ccccc1 (configuration not stated) | -0.208% (inactive) |
| Cc1noc(C)c1NC(=O)N(C)C[C@H]1OCCCC[C@H](C)Oc2ccc(NC(=O)Nc3ccc4c(c3)OCO4)cc2C(=O)N([C@H](C)CO)C[C@@H]1C | -0.482% (inactive) |
| CC(C)NC(=S)N1CCN(S(C)(=O)=O)CC1 | -0.113% (inactive) |
| Cc1noc(C)c1NC(=O)N[C@H]1C=C[C@@H](CC(=O)Nc2ccccc2)O[C@H]1CO | -0.156% (inactive) |
| CNC(=O)C[C@H]1C(=O)N(c2ccc(OC)cc2)C[C@@H]1Cc1ccccc1 | 43.3% (active) |
| CC(OC(=O)CCCc1c[nH]c2ccccc12)C(=O)Nc1ccc(S(N)(=O)=O)cc1 (configuration not stated) | -0.822% (inactive) |
| C[C@H](CO)N1C[C@H](C)[C@H](CN(C)S(=O)(=O)c2cccs2)OCCCC[C@H](C)Oc2ccc(NC(=O)CCCN(C)C)cc2C1=O | -0.21% (inactive) |
| C[C@@H]1CN([C@H](C)CO)C(=O)c2cc(NS(=O)(=O)c3cccs3)ccc2O[C@@H](C)CCCCO[C@@H]1CN(C)C(=O)c1ccncc1 | -0.018% (inactive) |
| CC(C)=C1C2CCC1C1C(=O)N(NC(=O)c3ccco3)C(=O)C21 (configuration not stated) | -0.011% (inactive) |
| O=C(N/N=C/c1ccc([N+](=O)[O-])cc1)c1c[nH]c2ccccc12 | 1.58% (active) |
| CC(=O)Nc1ccccc1-c1cn(CC(=O)N2CCOCC2)nn1 | -0.164% (inactive) |
| C[C@H]1CN([C@@H](C)CO)S(=O)(=O)c2ccc(C3=CCCC3)cc2O[C@H]1CN(C)C(=O)Cc1ccncc1 | 0.421% (inactive) |
| CC(=O)Oc1ccc2c(=O)oc(-c3ccc([N+](=O)[O-])cc3)nc2c1 | -0.034% (inactive) |
| CO[C@@H]1CC[C@H]2CCN(C)C(=O)[C@@H](C)CN(C)C(=O)c3cccc(C#N)c3OC[C@@H]1O2 | -0.102% (inactive) |
| C[C@@H]1CCCCO[C@H](CN(C)S(=O)(=O)c2cccs2)[C@@H](C)CN([C@@H](C)CO)C(=O)c2cc(NC(=O)NC3CCCCC3)ccc2O1 | -0.096% (inactive) |
| C[C@H]1CN([C@@H](C)CO)C(=O)c2cc(-c3ccncc3)cnc2O[C@H]1CN(C)C(=O)c1cccc(F)c1 | -0.103% (inactive) |

| SMILES | activity (Tm shift, normalised) |
| --- | --- |
| CC=Cc1ccc2n(c1=O)C[C@@H]1[C@@H](CO)[C@H](C(=O)N[C@@H](C)c3ccccc3)[C@H]2N1Cc1ccncc1 (mixture of isomers) | -0.334% (inactive) |
| CCN(C[C@H]1N[C@@](CC)(C(=O)OC)[C@H]2C(=O)N(C)C(=O)[C@@H]12)C(=O)Nc1ccc(F)cc1 | -0.067% (inactive) |
| O=C(C[C@H]1C=C[C@H](NC(=O)Nc2cc(F)ccc2F)[C@H](CO)O1)Nc1ccccc1 | 0.041% (inactive) |
| O=S(=O)(N[C@@H]1CC[C@H](CCn2cc(C3(O)CCCC3)nn2)O[C@@H]1CO)c1ccc(Cl)cc1 | -0.216% (inactive) |
| COc1cc(C(=O)NCc2ccncc2)cc(Br)c1OCc1ccccc1 | -0.2% (inactive) |
| CCCSc1ccc([C@H]2N[C@@](Cc3ccccc3)(C(=O)OC)[C@H]3C(=O)N(C)C(=O)[C@@H]23)cc1 | 0.041% (inactive) |
| COCc1cn(CC[C@H]2CC[C@H](NC(=O)Nc3ccc4c(c3)OCO4)[C@@H](CO)O2)nn1 | -0.239% (inactive) |
| C[C@@H]1CCCCO[C@@H](CN(C)Cc2ccncc2)[C@H](C)CN([C@H](C)CO)C(=O)c2cc(NC(=O)Cc3ccccc3)ccc2O1 | 25.7% (active) |
| CC1CCCN(CC(O)COCc2ccccc2)C1 (configuration not stated) | 43.5% (active) |
| O=C(C[C@H]1C[C@H]2c3cc(NC(=O)CC4CC4)ccc3O[C@H]2[C@H](CO)O1)NCc1ccccn1 | 0.96% (inactive) |
| CCC(=O)Nc1ccc(C(=O)N2CCN(C(=O)c3ccco3)CC2)cc1 | 44.4% (active) |
| CCCN1[C@@H]2c3ccc(C4=CCCC4)c(=O)n3C[C@@H]2[C@@H](CO)[C@@H]1C(=O)NCc1ccccn1 | -0.078% (inactive) |
| O=C(Nc1ccc(C(F)(F)F)cc1)N[C@@H]1CC[C@H](CC(=O)N2CCCCC2)O[C@H]1CO | -0.164% (inactive) |
| CO[C@H]1CN(C)C(=O)c2cc(NC(=O)c3nc4ccccc4s3)ccc2OC[C@H](C)N(Cc2cccnc2)C[C@@H]1C | -0.365% (inactive) |
| O=C(NCCO)c1cccc(-c2cccc3nccn23)c1 | -0.228% (inactive) |
| COc1ccc(C(=O)COC(=O)c2c(C)noc2C)cc1Cl | 44% (active) |
| Cc1ccc(-c2ccc(/C=N/NC(=O)CN3CCOCC3)o2)cc1[N+](=O)[O-] | -0.102% (inactive) |
| O=C(NC1Cc2ccccc2C1)[C@@H]1[C@@H](CO)[C@@H]2Cn3c(ccc(C4=CCCC4)c3=O)[C@H]1N2CC1CC1 | 0.451% (inactive) |
| COc1ccccc1-c1ccc2c(c1)O[C@@H](CN(C)C(=O)Nc1ccccc1)[C@H](C)CN([C@@H](C)CO)S2(=O)=O | 0.048% (inactive) |
| Cc1ccc(S(=O)(=O)N2C[C@@H](O)COC[C@@H]3O[C@H](CC(=O)NCCCN(C)C)CC[C@H]32)cc1 | 0.016% (inactive) |
| Cc1cccc(-c2ccc([C@@H]3[C@@H](CO)N4CCCCN(S(=O)(=O)c5cccs5)C[C@H]34)cc2)c1 | -0.206% (inactive) |
| CCOc1ccc(NC(=O)CC2C(=O)N(c3ccccc3)C(=O)N2CCOC)cc1 (configuration not stated) | -0.014% (inactive) |
| S=c1[nH]nc(COc2ccccc2)n1-c1ccccc1 | 43.8% (active) |
| O=C(NC[C@@H]1[C@@H](c2ccccc2)[C@H](CO)N1C(=O)Cc1cccnc1)C1CC1 | -1.07% (inactive) |
| C[C@H](CO)N1C[C@H](C)[C@H](CN(C)CC2CCCC2)Oc2ncc(-c3ccc(F)cc3)cc2C1=O | -0.41% (inactive) |
